ClpP mod: qHTS Assay for Activators of ClpP; Potency, µM (series often up to 57.5 µM), without a hit: top-dose activity change, negative = active; 340,000 compounds, 1.9% hits; ATP-dependent Clp protease proteolytic subunit (Bacillus subtilis (strain 168)), P80244; purified B. subtilis ClpP, FRET peptide cleavage, 20 min; active means well fitted falling curve with a large enough effect; inconclusive means small, poorly fitted or top-dose-only effect; inactive means no such curve, though single readings can be large or run the other way; further: the source files actives as falling curves though it sought activators and does not explain the sign; nearly all actives have a fitted effect of over 65% in size
Target sequence (P80244 whole entry, looked up): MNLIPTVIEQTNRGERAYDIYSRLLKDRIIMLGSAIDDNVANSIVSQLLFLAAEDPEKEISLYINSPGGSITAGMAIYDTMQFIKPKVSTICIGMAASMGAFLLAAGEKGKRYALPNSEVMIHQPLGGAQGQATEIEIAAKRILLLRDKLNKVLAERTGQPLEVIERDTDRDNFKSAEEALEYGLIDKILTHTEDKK
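FRET quenching reversal measured ClpP activation: 10 microg/mL B. subtilis ClpP at pH 8 with the FRET-FV decapeptide, read at 430 nm after 320 nm excitation. The 20-min minus 0-min signal was scaled between DMSO/no-enzyme wells and ADEP (5.8 microM final).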
DT40 TDP1 no CPT: qHTS for Inhibitors of human tyrosyl-DNA phosphodiesterase 1 (TDP1): qHTS in cells in absence of CPT. AID 686978, 2013. DT40 Tdp1-/- hTDP1 cells, no CPT, ATP luminescence, 48 h. Potency, µM (highest dose often 46.2 µM), for the others: at the highest dose activity change, negative = growth inhibition, actives largely listed as inhibitors. 420,000 compounds, 15% hits; further: on the % scale 0 is the no-effect control and ±100 the full control effect; nearly all actives have a fitted effect of over 55% in size
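Readout: luminescence from CellTiter-Glo after 30 min in the dark at RT. Cells: DT40 Tdp1-/- with stable hTDP1, 400/well. Exposure: compounds alone, ≥48 hr, 37 °C.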
TDP1 inh: blocks human tyrosyl-DNA phosphodiesterase 1; Q9NUW8; recombinant TDP1, AlphaScreen DNA substrate cleavage; Potency, µM (doses to about 130 µM), inactives show at the top dose activity change, negative = inhibition, hits mostly inhibitors; 350,000 compounds, 0.28% hits; AID 485290; further: on the % scale 0 is the no-effect control and ±100 the full control effect; nearly all actives have a fitted effect of over 40% in size
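Recombinant human Tdp1 (E. coli-expressed, 1 nM final) preincubated with compounds 15 min at room temperature, then 5'-biotin/3'-phosphotyrosine-FITC DNA substrate (15 nM final) added for 5 min. AlphaScreen beads (10 ug/ml final) added 10 min; cleavage lowers signal.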
DT40 TDP1 CPT: growth inhibition of DT40 Tdp1-/-;hTDP1 cells with camptothecin (screen for TDP1 inhibitors) | chicken DT40 Tdp1-/-;hTDP1 cells + 20 nM CPT, ATP luminescence, 48 h | AID 686979 | 420,000 compounds, 12% hits | Potency, µM (series often up to 46.2 µM), inactives show at the top dose activity change, negative = growth inhibition, actives largely listed as inhibitors; further: on the % scale 0 is the no-effect control and ±100 the full control effect; nearly all actives have a fitted effect of over 55% in size
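Cell growth measured by CellTiter-Glo luminescence after a minimum 48 h, 37 C compound exposure with 20 nM CPT in Tdp1-knockout DT40 cells stably expressing hTDP1, seeded 400/well; qHTS titration format.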
Active calls of the source: *; ? = inconclusive; / = no result shown; [ ] = another dose, or the depositor's remark. Only some compounds are listed: those with a hit (about 17% of all), similar ones and a draw of the others. Unless noted, the call rests on the fitted dose curve; in most records, active means well fitted curve in the direction sought with a large enough effect; inconclusive means small, poorly fitted or top-dose-only effect, or another doubt; inactive means no such curve, though single readings can be large; an effect the other way counts as inactive or inconclusive. Potency means the concentration at half of the fitted maximal effect.

SMILES	ClpP mod	DT40 TDP1 no CPT	TDP1 inh	DT40 TDP1 CPT
O=C(NCc1ccccc1Cl)C1CCN(S(=O)(=O)c2ccc3c(c2)CCCN3C(=O)C2CCC2)CC1	-0.2%	14.6µM*	-6.6%	14.6µM*
O=C(/C=C/c1ccco1)OCC(=O)N1CCCCC1	-4.0%	-7.4%	7.08µM*	-5.6%
CN(C)CC/C=C1\c2ccccc2COc2ccc(CC(=O)O)cc21	/	/	4.3%	/
Cc1ccn2c(Nc3ccc4c(c3)OCO4)c(-c3ccc(O)cc3)nc2c1	3.7%	?	11.9%	23.1µM*
O=C(NN=C1CCC(=NNC(=O)c2ccccn2)CC1)c1ccccn1	/	-23.0%	5.1%	2.3%
CCCOc1ccc(CN(CCC#N)C(=S)NC(=O)c2ccccc2)cc1	-2.5%	5.17µM*	/	7.31µM*
CCCCN1C(=O)c2ccc(C(=O)Nc3ccc(C)c(S(=O)(=O)N(C)C)c3)cc2C1=O	-2.3%	16.4µM*	-2.3%	?
FC(F)(F)c1ccc(C2[C@H]3CN(Cc4ccc(-c5ccccc5)cc4)[C@H](c4ccccc4)C34CC2(c2cccnc2)C4)cc1 (stereo not given in full)	0.1%	?	5.1%	?
COc1ccc(NC(=O)CN(C)CC(=O)N(C)C2(C#N)CCC(C)CC2)cc1 (stereo not given)	-1.6%	-7.4%	0.4%	-17.0%
COc1ccc(N2C(=O)CC(N(C)CCc3ccc(OC)c(OC)c3)C2=O)cc1 (stereo not given)	/	-4.6%	5.6%	0.1%
O=C(NCC(c1ccco1)N1CCCCC1)c1ccc(OCc2ccccc2)cc1 (stereo not given)	-1.9%	-12.4%	5.4%	-5.8%
CCOc1ccc(Cc2n[nH]c(=S)n2Cc2ccccc2)cc1	-1.3%	16.4µM*	0.6%	?
Cc1ccn2c(Nc3ccc(F)cc3)c(-c3ccc(C)o3)nc2c1	-14.7%	?	2.7%	16.4µM*
COc1ccc(C(C)=O)cc1COC(=O)c1c(C)noc1C	-0.2%	14.6µM*	4.0%	?
C=C1C(c2ccc(C)cc2)=CCc2cc(C)cc(C)c21	/	/	10.8%	/
O=C(COc1cccc(NC(=O)c2ccccc2)c1)c1ccc(F)cc1	?	-49.0%	5.3%	?
COc1ccc(C2=CC(=O)C[C@H](c3ccc(F)cc3)C2)c(F)c1F	-1.2%	?	-3.1%	?
CCCCN(CCCC)C(=S)N/N=C/c1c(C)[nH]n(-c2ccccc2)c1=O	-10.6%	2.59µM*	11.8%	2.06µM*
CCCCNc1c(-c2ccc(SC(C)CC)cc2)nc2ccccn12 (stereo not given)	3.9%	16.4µM*	2.9%	13µM*
COC(=O)c1ccc(CNC(=O)COC(=O)Cc2ccsc2)cc1	/	-6.2%	8.1%	-2.9%
CCOC(=O)c1cc(S(=O)(=O)Nc2ccccc2)[nH]n1	0.5%	-15.7%	6.5%	-15.3%
C[C@H](O)[C@@H]1C(=O)N2CCc3c([nH]c4ccccc34)[C@@H]2C[C@@H]1N(C)C(=O)c1cc(Cl)cc(Cl)c1	2.2%	18.4µM*	/	23.1µM*
Cn1c(C(C#N)C(=O)c2sc3ccccc3c2Cl)nc2ccccc21 (stereo not given)	0.1%	16.4µM*	10.8%	?
C=CCn1c(N/N=C/c2ccc(O)cc2)nc2ccccc2c1=O	0.4%	14.6µM*	7.9%	-36.6%
Cc1ccc(CN2CCc3nc(N4CCN(c5ccccc5F)CC4)ncc3C2)s1	-29.9%	0.7%	1.2%	-9.1%
SMILES	ClpP mod	DT40 TDP1 no CPT	TDP1 inh	DT40 TDP1 CPT
Cn1cccc1C(C#N)c1ncc(C(F)(F)F)cc1Cl (stereo not given)	/	7.31µM*	0.0%	?
Cc1cccc(NC(c2cccc(Cl)c2)c2ccc3cccnc3c2O)n1 (stereo not given)	-3.1%	5.17µM*	/	5.17µM*
COc1ccc(CCNC(=O)c2ccc3c(c2)nc2n3CCOC2)cc1OC	-0.6%	4.3%	2.7%	3.2%
O=C(N[C@H]1CCCc2ccccc21)O[C@@H]1C(=O)c2cc(Br)ccc2O[C@H]1c1ccc2c(c1)OCO2	/	/	6.9%	/
CC1CN(S(=O)(=O)c2cccc(C(=O)Nc3ccccc3N3CCCCC3)c2)CC(C)O1 (stereo not given)	-11.6%	13µM*	0.5%	16.4µM*
CCC(C(=O)NCCc1ccc(OC)cc1OC)n1nc(C)n2c(cc3occc32)c1=O (stereo not given)	-6.0%	?	2.6%	?
Cc1ccc(C)c(N2CCN(C(=O)C3CCN(S(=O)(=O)c4cccc5nsnc45)CC3)CC2)c1	1.9%	18.4µM*	7.9%	18.4µM*
COc1ccc(-c2cc(C(F)(F)F)nc(SCC(=O)NCc3cnn(C)c3C)n2)cc1OC	28.2µM*	-3.2%	-8.1%	-28.5%
Cc1cnc(NC(=O)Cc2cccs2)s1	0.0%	?	5.3%	?
COc1cc(-c2cc(NC=O)c3ncc(-c4cccc(C(=O)N(C)C)c4)n3c2)cc(OC)c1OC	-17.6%	14.6µM*	/	?
Cn1c(OCc2cccnc2)nc2c1c(=O)n(Cc1ccccc1)c(=O)n2C	-1.6%	18.4µM*	8.0%	?
CC1CCCCC1NC(=O)C1CCCN(S(=O)(=O)c2ccc(-n3cnnn3)cc2)C1 (stereo not given)	-1.5%	-20.0%	10.8%	1.6%
CCN(C(=O)COC(=O)/C=C/c1ccc(F)cc1)C1CCCCC1	/	?	-0.1%	-9.5%
CCOc1ccc(N(CC(=O)Nc2ccccc2Cl)S(C)(=O)=O)cc1	1.7%	25.9µM*	/	18.4µM*
NC(=S)Nc1nc2ccccc2s1	/	4.11µM*	6.1%	2.59µM*
COC(=O)c1ccc(C23CC4(C2)[C@H](CN(Cc2cccnc2)[C@@H]4c2ccccc2)C3c2ccc(C(F)(F)F)cc2)cc1 (stereo not given in full)	0.3%	13µM*	12.3%	23.1µM*
O=C(CC1N=C2c3ccccc3N=C(SCC(=O)Nc3cccc(C(F)(F)F)c3)N2C1=O)NCc1cccs1 (stereo not given)	-18.6%	?	-4.3%[12.3 µM]	?
C/C(=N\NC(=O)c1cccs1)c1cccnc1	/	25.9µM*	2.3%	14.6µM*
COC(=O)[C@]12CCCCC=C1N(CCc1ccc(OC)c(OC)c1)C(=O)[C@H](CC(=O)NCc1ccc(OC)c(OC)c1)C2	-8.2%	16.4µM*	/	29.1µM*
COc1ccc(CCN(C)Cc2ccc(OC)c(OCc3ccccc3)c2)cc1OC	1.1%	23.1µM*	3.1%	?
COC(=O)[C@@]12C[C@@H](CC(=O)NCc3cccc(C(F)(F)F)c3)C(=O)N(CCc3ccc(OC)c(OC)c3)C1=CCC(C)(C)C2	2.6%	11.6µM*	/	9.2µM*
O=[N+]([O-])c1cccnc1N1CCC(c2cc(-c3ccc(Cl)cc3)n[nH]2)CC1	0.5%	20.6µM*	10.7%	20.6µM*
O=C(O)CC1(CC(=O)Nc2ccc(Br)cc2)CCCCC1	-1.4%	-1.7%	1.2%	3.6%
COc1ccccc1N(CC(=O)NCCSc1ccccc1)S(C)(=O)=O	-2.0%	-11.8%	2.5%[56.1 µM]	-10.3%

Compound activity from PubChem BioAssay.
